Hit rate of the full screen: of about 410,000 compounds, about 18,000 (4.4%) were called active. Roughly 7% stayed inconclusive and do not appear here. The sample holds actives, similar compounds and a random draw of the others, so the mix is not that of the screen. Cut-off read from the data, not from the text of the source: active = activity change below about -60%; inconclusive = no clear call, values can overlap the other calls; inactive = above about -39%.
Experiment: qHTS Assay for inhibitors of the human cytomegalovirus (HCMV)
Details: HFF cells, HCMV-luciferase reporter, 72 h; at 57.5 µM; hits give low values
Text: NCGC Assay Overview: Infection with human cytomegalovirus (HCMV) continues to pose significant threats for pregnant women and immunocompromised hosts. HCMV causes serious morbidity and mortality in transplant recipients, and congenital HCMV is the leading infectious cause of mental retardation and deafness in children. In the 1990s, the annual costs associated with the disease burden of congenital CMV were estimated at around $2 billion. A HCMV vaccine is not available yet and HCMV therapies result in intolerable side effects and emergence of drug resistant viruses. […] Towards this goal we have developed and characterized a luciferase HCMV reporter that was initially used in 96 well plates and then optimized to 1536-well plates for utilization in screening of the MLSMR collection, the NGCG diversity collection and the NCGC Pharmaceutical Collection of approved and investigational drugs.
NCGC Assay Protocol Summary:
This is a cell-based assay for HCMV inhibition in HFFs cells. The screening used 2 compound doses and the HCMV-luciferase at MOI of 1 PFU/cell. Cells were treated and infected with HCMV. At 72 h post infection cell lysates were collected and luciferase activity was determined using the Glomax-Multi + Detection System (Promega, Madison, WI). Data were normalized to the controls for basal activity (buffer only) and known HCMV inhibitors Salinmoycin.
1536-well assay protocol for the assay:
(1) Add 3 ul CMV/HFF cell culture. 1000 cells/well in DMEM nirmal media.
(2) Incubate 16 hr at 37C.
(3) Add 23 nl control compound, 10uM of Salinomycin.
(4) Add 23 nl compounds in DMSO solution.
(5) Add 3 ul CMV suspension. Final 1 puf/ul, Virus stock 2000pfu/ul
(6) Incubate 72 hrs at 37C.
(7) Add 4 ul OneGlo Luc Reagent.
(8) Incubate 5 min at room temperature.
In the case of `Cn1c(=O)c(=O)n(C)c2cc(NC(=O)c3ccccc3Br)ccc21`, the activity change, negative = inhibition is reported as -5.7% (inactive). With `CCOC(=O)C1(C(F)(F)F)N=C(N(C)C)OC(N(C)C)=N1` the activity change, negative = inhibition was 9.94% (inactive). In the case of `ClC1(Cl)CC1CSc1ncn[nH]1` (stereo unspecified), the activity change, negative = inhibition is reported as 62.8% (inactive). With `Cc1ccccc1NC(=S)N(CCCN1CCOCC1)Cc1cccs1` the activity change, negative = inhibition was -30.9% (inactive). For `Cc1ccccc1C(CC(=O)c1cccs1)C(C#N)C#N` (stereo unspecified), the activity change, negative = inhibition was -89.2% (active). With `CCN(CC)C(=O)CSc1nnc(C2CCCCC2)o1` the activity change, negative = inhibition was 18.8% (inactive). With `CCOc1ccc(NC(=O)Cn2c(C)ccc(C#N)c2=O)cc1` the activity change, negative = inhibition was -3.22% (inactive). In the case of `NS(=O)(=O)c1ccc(NC(=O)COC(=O)C2(c3ccc(F)cc3)CCCC2)cc1`, the activity change, negative = inhibition is reported as -61.5% (active). For `CSCCC(NC(=O)c1ccco1)C(=O)Nc1cc(C)ccn1` (stereo unspecified), the activity change, negative = inhibition was 47.1% (inactive). For `CCOC(=O)c1c(CN2CCOCC2)n(-c2ccccc2)c2ccc(O)cc12`, the activity change, negative = inhibition was -73% (active). With `CCOC(=O)C1=C(C)NC(SC)=NC1c1ccccc1` (stereo unspecified) the activity change, negative = inhibition was -75.9% (active). With `O=C(N/N=C/c1ccc(Br)o1)c1cncc(Br)c1` the activity change, negative = inhibition was -102% (active). With `COC(=O)c1ccccc1NC(=O)c1cnn(-c2ccc(F)cc2)c1-n1cccc1` the activity change, negative = inhibition was -4.4% (inactive). With `CCc1cnc2c(c1SCC(=O)c1ccccc1)c(=O)n(C)c(=O)n2C` the activity change, negative = inhibition was -3.48% (inactive). In the case of `CC1(C(=O)O)CCN1C(=O)/C=C/c1ccccc1` (stereo unspecified), the activity change, negative = inhibition is reported as -1.81% (inactive). In the case of `Cc1nc(SCC(=O)NC2CCCCC2C)c(C#N)c(C)c1C` (stereo unspecified), the activity change, negative = inhibition is reported as -103% (active). For `Cc1ccc(OCCSc2nc3ccc(NC(=O)COc4ccc(C)cc4)cc3s2)cc1`, the activity change, negative = inhibition was 7.69% (inactive). For `Cc1ccc(Cl)cc1NC(=O)Cc1ccc(-n2c(C)nc3cccnc32)cc1`, the activity change, negative = inhibition was 0% (inactive). For `CCOc1ccc(NC(=O)c2cnn(-c3ccccc3)c2-n2cccc2)cc1`, the activity change, negative = inhibition was -19.9% (inactive). In the case of `COc1cccc(N(C(=O)C2COc3ccccc3O2)C(C(=O)NC2CCCCC2)c2ccc(O)cc2)c1` (stereo unspecified), the activity change, negative = inhibition is reported as -15.7% (inactive). With `O=C(Nc1ccc(CN2CCOCC2)cc1)c1cc(Cl)ccc1Cl` the activity change, negative = inhibition was -13.5% (inactive). In the case of `Cc1ccoc1C(=O)Nc1cccc(Oc2ccccc2)c1`, the activity change, negative = inhibition is reported as 16.8% (inactive). In the case of `COc1cccc(C(=O)Nc2c3c(nn2-c2cccc(C)c2C)CS(=O)(=O)C3)c1OC`, the activity change, negative = inhibition is reported as -4.86% (inactive). In the case of `O=C(NC1CCC(O)CC1)c1ccccc1OCc1ccc(F)cc1` (stereo unspecified), the activity change, negative = inhibition is reported as -22.6% (inactive). In the case of `Cc1ccn(CC(=O)NC2CCCN(Cc3ccccc3F)C2)n1` (stereo unspecified), the activity change, negative = inhibition is reported as -8.34% (inactive). For `Cc1cc(C)cc(NC(=O)CSc2oc(-c3ccccc3)nc2S(=O)(=O)c2ccc(Cl)cc2)c1`, the activity change, negative = inhibition was -2.05% (inactive). For `CCCc1cc(=O)[nH]c(SCC(=O)c2c(N)n(CC(C)C)c(=O)n(C)c2=O)n1`, the activity change, negative = inhibition was -60.6% (active). In the case of `CCN(CC)CCCNC(=O)c1ccc2c(=O)n(Cc3ccc4c(c3)OCO4)c(=S)[nH]c2c1`, the activity change, negative = inhibition is reported as 69.4% (inactive). With `Nc1[nH]c(C(=O)c2ccccc2)c(-c2ccc(Br)cc2)c1C(=O)NC1CC1` the activity change, negative = inhibition was -20.4% (inactive). With `Cc1ccc2cccc(NC(=O)c3cccc4ccccc34)c2n1` the activity change, negative = inhibition was -10.4% (inactive). With `COc1ccc(Cl)cc1NC(=O)Cn1c(=O)c2ccccc2n2nncc12` the activity change, negative = inhibition was 11.9% (inactive). For `C[C@H](CO)N1C[C@H](C)[C@H](CN(C)CC2CC2)Oc2ccc(NC(=O)CCN3CCOCC3)cc2C1=O`, the activity change, negative = inhibition was -26.7% (inactive). In the case of `COC(=O)c1ccc(NC(=O)c2ccccc2NS(=O)(=O)c2ccccc2)cc1`, the activity change, negative = inhibition is reported as -105% (active). For `COc1ccc(NC(=O)CSc2nc3ncccc3[nH]2)c(OC)c1`, the activity change, negative = inhibition was 9.48% (inactive). For `Cc1cc(C)c(NC(=O)CSc2nc3ccncc3[nH]2)c(C)c1`, the activity change, negative = inhibition was -3.75% (inactive). For `Cc1ccc(N(CC(=O)NC2CCCCC2)C(=O)CCCC(=O)Nc2ccccn2)c(C)c1`, the activity change, negative = inhibition was 0.377% (inactive). With `COc1ccc(-c2nc(SCC(=O)N3CCCCC3C)n[nH]2)cc1` (stereo unspecified) the activity change, negative = inhibition was 1.78% (inactive). For `CC(C)(Oc1ccc(C2CC2(Cl)Cl)cc1)C(=O)O` (stereo unspecified), the activity change, negative = inhibition was -0.36% (inactive). For `COc1ccccc1CNc1ccc(-c2nc(-c3ccccc3C)no2)cc1[N+](=O)[O-]`, the activity change, negative = inhibition was 3.35% (inactive). For `CC(C)CNc1cccc2c1S(=O)(=O)N[C@H](C)CO2`, the activity change, negative = inhibition was -8.73% (inactive). In the case of `CCOc1ccc(S(=O)(=O)NCCSc2ccccc2)cc1`, the activity change, negative = inhibition is reported as 43.7% (inactive). In the case of `O=C1NC(=O)N(CCc2ccc(F)cc2)C(=O)/C1=C/C=C/c1ccccc1`, the activity change, negative = inhibition is reported as -71.6% (active). With `Cc1cccc(C)c1NC(=O)C1CCCN1C(=O)OC(C)(C)C` (stereo unspecified) the activity change, negative = inhibition was -2.93% (inactive). In the case of `O=C(NNC(=O)c1ccccc1O)c1ccccc1O`, the activity change, negative = inhibition is reported as -97% (active). With `CC(Sc1nnc(C2CC2)n1C1CC1)C(=O)Nc1ccc(C(N)=O)cc1` (stereo unspecified) the activity change, negative = inhibition was 36.3% (inactive). For `CCN(CCCNC(=O)c1ccc(Sc2ccc(C)cc2)c(NC(C)=O)c1)c1cccc(C)c1`, the activity change, negative = inhibition was -13.8% (inactive). With `O=[N+]([O-])/C=C/c1ccc2c(ccn2Cc2ccccc2)c1` the activity change, negative = inhibition was -98% (active). For `O=C(CSc1ncc(S(=O)(=O)c2ccc(Br)cc2)c(=O)[nH]1)Nc1ccc2c(c1)OCCO2`, the activity change, negative = inhibition was 3.97% (inactive). In the case of `CC(=O)Nc1cc(C(=O)NCc2ccc(F)cc2Cl)ccc1Sc1ccc(Cl)cc1`, the activity change, negative = inhibition is reported as 5.5% (inactive). With `N#Cc1cccc(NC(=O)CN2CCCCCC2)c1` the activity change, negative = inhibition was -11.3% (inactive). For `Cc1cccc(-n2c(SCC(N)=O)nc3c(c2=O)C2(CCCCC2)Cc2ccccc2-3)c1`, the activity change, negative = inhibition was -70.4% (active). With `COC(=O)c1ccc(NC(=O)c2cc3c(CO)cnc(C)c3oc2=Nc2cccc(C(N)=O)c2)cc1` the activity change, negative = inhibition was -2.9% (inactive). For `COc1cccc(NC(=O)c2ccccc2N(Cc2ccccc2)S(C)(=O)=O)c1`, the activity change, negative = inhibition was -6.12% (inactive). With `O=C(Cn1c(=O)n(-c2ccc(F)cc2)c(=O)c2sc3ccccc3c21)NC1CCCC1` the activity change, negative = inhibition was -5.96% (inactive). In the case of `Nc1nnn(CC(=O)N/N=C/c2ccccc2)n1`, the activity change, negative = inhibition is reported as -9.02% (inactive). With `CCOC(=O)C1(Cc2cccc(OC)c2)CCN(C(C)CC(C)(C)O)CC1` (stereo unspecified) the activity change, negative = inhibition was 14% (inactive).

From PubChem BioAssay AID1259415 (National Center for Advancing Translational Sciences (NCATS), 2018)
% is set by controls: 0 for no effect and ±100 for the full control effect.
